In all, about 5,500 compounds went through this assay and about 2,000 (36%) were called active. Roughly 18% stayed inconclusive and do not appear here. Rule as the data show it: active = normalized growth mostly below about 0.91 (no sharp cut-off); inconclusive = no clear call, values can overlap the other calls; inactive = mostly above about 0.92. The list shows a part of the results.
Test: chemical genetic growth profiling, strain panel (AID 1159580);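 also: tested at 20 µM; growth read once vehicle control cultures reached saturation at 30 °C; 1 = growth at the plate median or of vehicle wells; lower values mean less growth of the strain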
Settings: S. cerevisiae deletion strains, growth OD

Measured: normalized growth

CCCCCCCCCCCCCCCC(=O)OC[C@H](NC(=O)C(Cl)Cl)[C@H](O)c1ccc([N+](=O)[O-])cc1
active: locus YMR058W, strain fet3, hits give low values 0.88 | locus YMR129W, hits give low values 1.09 [resistant]
inactive: locus YAL021C, strain ccr4, hits give low values 0.986 | locus YAL026C, strain drs2, hits give low values 0.995 | locus YAL030W, strain snc1, hits give low values 1.04 | locus YBL061C, strain skt5, hits give low values 1.02 | locus YBR009C, strain hhf1, hits give low values 1.02 | locus YBR023C, strain chs3, hits give low values 1.01 | locus YBR171W, strain sec66, hits give low values 1.06 | locus YBR231C, strain swc5, hits give low values 1.01 | locus YBR279W, strain paf1, hits give low values 1.02 | locus YCL011C, strain gbp2, hits give low values 1.03 | locus YCL016C, strain dcc1, hits give low values 1 | locus YCL069W, strain vba3, hits give low values 1.04 | locus YCR088W, strain abp1, hits give low values 1.04 | locus YDL005C, strain med2, hits give low values 1.05 | locus YDL040C, strain nat1, hits give low values 1.01 | locus YDR001C, strain nth1, hits give low values 1.03 | locus YDR069C, strain doa4, hits give low values 0.973 | locus YDR137W, strain rgp1, hits give low values 1.01 | locus YDR159W, strain sac3, hits give low values 1.03 | locus YDR195W, strain ref2 1.05 | locus YDR297W, strain sur2, hits give low values 1.03 | locus YDR334W, strain swr1, hits give low values 1.03 | locus YDR335W, strain msn5, hits give low values 1.02 | locus YDR392W, strain spt3, hits give low values 1.03 | locus YEL003W, strain gim4, hits give low values 1.04 | locus YEL037C, strain rad23, hits give low values 1.03 | locus YEL061C, strain CIN8 (second series), hits give low values 1.04 | locus YER015W, strain faa2, hits give low values 1 | locus YER016W, strain bim1, hits give low values 1.02 | locus YER111C, strain swi4, hits give low values 1.02 | locus YER155C, strain BEM2 (second series), hits give low values 1.03 | locus YFR010W, strain ubp6, hits give low values 1.01 | locus YGL167C, strain pmr1, hits give low values 1.03 | locus YGL173C, strain kem1, hits give low values 1.05 | locus YGL227W, strain vid30, hits give low values 1.04 | locus YGL240W, strain doc1, hits give low values 1.07 | locus YGL253W, strain hxk2, hits give low values 1.01 | locus YHR013C, strain ard1, hits give low values 1.07 | locus YHR027C, strain rpn1, hits give low values 0.992 | locus YHR030C, strain SLT2, hits give low values 0.97 | locus YHR079C, strain IRE1, hits give low values 0.985 | locus YHR142W, strain chs7, hits give low values 1.05 | locus YJL092W, strain hpr5, hits give low values 1.04 | locus YJL095W, strain BCK1 (second series), hits give low values 1.05 | locus YJL095W, strain BCK1, hits give low values 0.998 | locus YJL115W, strain asf1, hits give low values 1.05 | locus YJL129C, strain trk1, hits give low values 1.09 | locus YJL154C, strain vps35, hits give low values 1.03 | locus YJL164C, strain tpk1, hits give low values 1.04 | locus YJL166W, strain qcr8, hits give low values 1.03 | locus YJL187C, strain SWE1, hits give low values 1.05 | locus YJR066W, strain TOR1, hits give low values 0.984 | locus YKL160W, strain elf1, hits give low values 1.02 | locus YKR026C, strain gcn3, hits give low values 1.03 | locus YKR091W, strain srl3, hits give low values 1.02 | locus YLL001W, strain dnm1, hits give low values 1.02 | locus YLL026W, hits give low values 1 | locus YLL041C, strain sdh2, hits give low values 1.02 | locus YLR027C, strain aat2, hits give low values 1.02 | locus YLR113W, strain HOG1, hits give low values 0.975 | locus YLR221C, strain rsa3, hits give low values 1.02 | locus YLR258W, strain gsy2, hits give low values 1.03 | locus YLR262C, strain YPT6 (second series), hits give low values 1.03 | locus YLR320W, strain mms22, hits give low values 1.01 | locus YLR342W, strain FKS1, hits give low values 1.01 | locus YLR357W, strain rsc2, hits give low values 1.03 | locus YLR370C, strain arc18, hits give low values 1.04 | locus YLR384C, strain iki3, hits give low values 1.02 | locus YML120C, strain ndi1, hits give low values 1.01 | locus YMR125W, strain sto1, hits give low values 1.06 | locus YMR205C, strain PFK2, hits give low values 1.04 | locus YMR231W, strain pep5, hits give low values 1.03 | locus YNL071W, strain lat1, hits give low values 0.986 | locus YNL183C, strain NPR1, hits give low values 0.927 | locus YNL209W, strain ssb2, hits give low values 0.995 | locus YNL248C, strain rpa49, hits give low values 1.04 | locus YNL322C, strain KRE1 (second series), hits give low values 1.05 | locus YNR049C, strain mso1, hits give low values 1.04 | locus YOR001W, strain rrp6, hits give low values 1.03 | locus YOR070C, strain gyp1, hits give low values 1.03 | locus YOR080W, strain dia2, hits give low values 1.03 | locus YOR083W, strain WHI5, hits give low values 1 | locus YOR106W, strain vam3, hits give low values 1.02 | locus YOR231W, strain MKK1, hits give low values 0.997 | locus YOR265W, strain rbl2, hits give low values 1.02 | locus YOR270C, strain vph1, hits give low values 1 | locus YOR290C, strain snf2, hits give low values 0.999 | locus YPL051W, strain arl3, hits give low values 0.999 | locus YPL078C, strain atp4, hits give low values 1.04 | locus YPL106C, strain sse1, hits give low values 1.08 | locus YPL240C, strain hsp82, hits give low values 1.05 | locus YPL256C, strain CLN2, hits give low values 1.01

Reference: PubChem BioAssay AID1159580 (chemical genetic matrix, 2015)
